The values that follow come from PubChem BioAssay AID686978 (National Center for Advancing Translational Sciences (NCATS), 2013).

Screen size: about 420,000 compounds; about 64,000 (15%) were called active. Another 27% or so got no clear call; they are omitted. Not all results are given here. A number with no mark means an inactive call. The call rests on the fitted dose curve; in most records, active means well fitted inhibition curve with a large enough effect; inconclusive means small, poorly fitted or top-dose-only effect; inactive means flat fitted curve, though single readings scatter.
On the % scale 0 is the no-effect control and ±100 the full control effect; potency means the concentration at half of the fitted maximal effect.

The assay can be described thus: qHTS for Inhibitors of human tyrosyl-DNA phosphodiesterase 1 (TDP1): qHTS in cells in absence of CPT. Further: nearly all actives have a fitted effect of over 55% in size. The note with it: DT40 Tdp1-/- hTDP1 cells, no CPT, ATP luminescence, 48 h; activity change, negative = growth inhibition: at 46.2 µM (top of the series). The method, boiled down: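 Compound effects on proliferation are scored in DT40 Tdp1-/-;hTDP1 cells in the absence of CPT. ATP levels (CellTiter-Glo luminescence) are recorded after a ≥48 hr, 37 °C incubation.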
For orientation: In qHTS, concentration-response curves come from the screen itself.
For `O=C(NCCO)c1cccc(-c2cccc3nccn23)c1`, the “activity change, negative = growth inhibition” value was -0.655%.
In the case of `O=C(CSc1nc2ccccc2nc1Cc1ccccc1)N1CCCCC1`, the Potency is 18.4 µM (active).
Take `COC(=O)c1sccc1N/N=C(\C)c1ccc(F)c(Cl)c1`: the “activity change, negative = growth inhibition” value is -16.8%.
As for `CCOc1ccc(C2c3[nH]c4ccccc4c3CCN2Cc2cccn2-c2ncccn2)cc1` (centres undefined), the Potency was 13 µM (active).
Take `Cc1cccc(CCNC(=O)c2ccc3c(c2)nc2n3CCC(C)C2)c1` (centres undefined): the Potency is 18.4 µM (active).
Take `Cc1ccc(CNC(=O)CC(NC(=O)c2ccccc2)c2ccccc2)cc1` (centres undefined): the “activity change, negative = growth inhibition” value is 11.7%.
Same read-out and setting: the figure for `Cc1cc(Cl)ccc1C(=O)C1CCCN(C(=O)c2nonc2C)C1` (centres undefined) is -26.4%; for `COc1cc(NS(=O)(=O)c2ccc(N/C=C(\C=O)c3nc4cc(Cl)ccc4o3)cc2)nc(OC)n1` it is -5.39%.
The same measure, in the same setting: the figure for `CC1CN(C2CCN(C(=O)COc3ccccc3)CC2)CC(C)O1` (centres undefined) is -11.5%.
Turning to `Cc1cccc(C)c1NC(=O)N1CC(C)OC(C)C1` (centres undefined), the “activity change, negative = growth inhibition” value is 19.8%.
With `COc1cc(OC)cc(C(=O)OCC(=O)Nc2ccc(F)cc2F)c1`, the “activity change, negative = growth inhibition” value is 1.65%.
With `COc1ccccc1/C=C/c1nc(C#N)c(NC(C)c2ccccc2)o1` (centres undefined), the Potency is 16.4 µM (active).
With `CCOc1ccc(C(=O)NCC(=O)N2CCCCCCC2)cc1OCC`, the “activity change, negative = growth inhibition” value is 0.068%.
As to `Cc1cccc([C@@H]2[C@@H]3C(=O)N(C)C(=O)[C@@H]3[C@@H]3C(=O)Nc4ccccc4C(=O)N23)c1`, the “activity change, negative = growth inhibition” value is -7.16%.
In the case of `CCC(=C/c1sc2ccc3ccccc3c2[n+]1C)/C=C1\Sc2ccc3ccccc3c2N1C`, the Potency is 0.092 µM (active).
As for `COc1ccc(C(=O)NCC(=O)N/N=C/c2ccc([N+](=O)[O-])o2)cc1OC`, the Potency was 5.17 µM (active).
For `Cc1nc(-c2ccccc2)sc1C(=O)/C=C/c1ccccc1`, the Potency is 18.4 µM (active).
On to `Cc1cc(/C=N/Nc2ccc([N+](=O)[O-])cn2)c(C)n1-c1cccc(C(=O)O)c1`, for which the “activity change, negative = growth inhibition” value is 13.9%.
On to `COc1ccc(N2C(=O)c3ccccc3NC2c2ccc(OC)c(CN3CCOCC3)c2)cc1` (centres undefined), for which the “activity change, negative = growth inhibition” value was -19.5%.
As for `C=CCNC(=O)C1CC=CCC1C(=O)O` (centres undefined), the “activity change, negative = growth inhibition” value is -1.68%.
Turning to `CC1(C)CN(c2ccc(-c3ccnc4ncnn34)cc2)C1=O`, the “activity change, negative = growth inhibition” value was -20.8%.
Same read-out and setting: the figure for `CCCC(=O)Nc1cc(OCC)c(NC(=O)NC2CCCCC2)cc1OCC` is -4.1%.
With `CCCNC(=S)NC1CC2CCCC(C1)N2CC(C)C` (centres undefined), the “activity change, negative = growth inhibition” value is -5.2%.
The same measure, in the same setting: the figure for `NC(=O)C1CCN(C(=O)CC2C(=O)NCCN2Cc2cccc(Oc3ccccc3)c2)CC1` (centres undefined) is 8.81%; for `CC(C)(C)NC(=O)Cn1c(SCC(=O)Nc2nccs2)nc2ccccc21` it is -4.92%.
`CN(CC(=O)Nc1ccc(N2CCOCC2)cc1)CC(=O)Nc1ccccc1[N+](=O)[O-]`: the “activity change, negative = growth inhibition” value was -5.19%.
As for `COc1cc2c(cc1OC)CN(C(=O)c1cc(=O)c3ccccc3o1)CC2`, the Potency is 3.26 µM (active).
Turning to `Cn1cc[n+](C)c1COc1ccc(C=O)cc1`, the “activity change, negative = growth inhibition” value was 2.67%.
In the case of `CS(=O)(=O)N(Cc1ccccc1Cl)c1ccc(C(=O)NCc2cccnc2)cc1`, the Potency was 14.6 µM (active).
On to `Cc1ccc(-c2cc(C(=O)Oc3ccccc3Cl)no2)cc1C`, for which the “activity change, negative = growth inhibition” value was -1.58%.
In the case of `Oc1[nH]c2ccccc2c1N=Nc1c(F)c(F)c(F)c(F)c1F`, the Potency is 13 µM (active).
For `CCN(CC)c1ccc(/C=N/NC(=O)CNC(=O)c2cccs2)cc1`, the “activity change, negative = growth inhibition” value was -28%.
Regarding `Cc1cc(N2CCN(Cc3ccc4c(c3)OCO4)CC2)n2ncnc2n1`, the “activity change, negative = growth inhibition” value is -17.8%.
Take `CCOCCn1c(C(C)C)nc2ccccc21`: the “activity change, negative = growth inhibition” value was -25.3%.
`COC1=CC(=O)OC(c2ccc(OC)cc2)C1` (centres undefined): the “activity change, negative = growth inhibition” value was 2.03%.
On to `O=C(CC1N=C2c3ccccc3N=C(SCc3ccccc3Cl)N2C1=O)NCc1ccco1` (centres undefined), for which the “activity change, negative = growth inhibition” value was -26.3%.
In the case of `O=C1NCC(Nc2ccccc2)C(=O)N1` (centres undefined), the “activity change, negative = growth inhibition” value was 12.2%.
On to `Cc1ccccc1N1CCN(CCCN2C(=O)C3CCCCN3C2=O)CC1` (centres undefined), for which the “activity change, negative = growth inhibition” value was -19.9%.
For `Cc1ccc(OCC(=O)OCc2cc(=O)n3nc(C4CC4)sc3n2)cc1C`, the “activity change, negative = growth inhibition” value was 0.484%.
As to `O=C(CN1C2=NCCN2c2ccccc21)c1cccs1`, the “activity change, negative = growth inhibition” value was -19.9%.
On the same count and under the same terms, the figure for `CCNC(=O)CCc1nc(-c2ccc(C)cc2)no1` is -26.5%; for `O=C1c2ccccc2C(=O)N1CCOc1ccc(F)cc1` it is -5.19%.
With `COc1ccc(NC(=O)CN(C)C(=O)c2n[nH]c3ccccc23)cc1`, the “activity change, negative = growth inhibition” value was -22.5%.
As to `O=C(Nc1nncs1)c1ccccc1NS(=O)(=O)c1cccs1`, the “activity change, negative = growth inhibition” value was -5%.
For the compound `NS(=O)(=O)c1ccc(NC(=O)/C=C/c2ccccc2Cl)cc1`, the “activity change, negative = growth inhibition” value was -8.85%.
`COc1cccc(COc2ccc(N(C)S(=O)(=O)c3ccccc3)cc2)c1`: the Potency was 16.4 µM (active).
For `COc1ccc(C(C(=O)NC2CCCCC2)N(C(=O)CCl)c2ccccc2Cl)cc1` (centres undefined), the Potency was 14.6 µM (active).
Regarding `COc1ccc(C(=O)OCC(=O)Nc2cc(C)on2)cc1F`, the “activity change, negative = growth inhibition” value is 0.457%.
Consider `CC(CC(=O)Nc1ccccc1)n1ccnc1` (centres undefined), for which the “activity change, negative = growth inhibition” value is 36.8%.
